The values below come from PubChem BioAssay (NCATS).

Several values for one entry are separate records, joined by “and”; a condition that tells them apart may be missing. Equal values may be shown once. Records with an inconclusive call do not appear. Activity calls are given as the source filed them. Unless noted, calls come from the whole dose curve; as a rule, active = well fitted curve in the direction sought with a large enough effect; inconclusive = small, poorly fitted or top-dose-only effect, or another doubt; inactive = no such curve, though single readings can be large; an effect the other way counts as inactive or inconclusive.

In test [1] the target is Glucocorticoid receptor (Homo sapiens) (UniProt P04150). Nature of the test: qHTS assay for small molecule agonists of glucocorticoid receptor signaling (AID 588532; active = well fitted curve in the direction sought with a large enough effect in the signal ratio, with a control signal flat; the % refers to the signal ratio;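 note: 100% = dexamethasone at 0.1 µM and 0% = DMSO only wells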). Particulars: HeLa MMTV-bla, beta-lactamase ratio, agonist, 18 h; activation: stronger effect = higher value, percent of dexamethasone control, DMSO zero. Put shortly:
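MMTV-bla HeLa, beta-lactamase reporter; medium with 1% charcoal/dextran-stripped FBS; cpds up to 92 uM, 18 h, 37 C; CCF4 readout 460/530 nm; Hill fit → EC50, efficacy vs 0.1 uM dexamethasone = 100%.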

The target is the same in test [2]. The test can be described thus: qHTS assay for small molecule antagonists of glucocorticoid receptor signaling (AID 588533; active = well fitted inhibition curve with a large enough effect in the signal ratio, with a control signal flat, not every such curve was filed as active; the % refers to the signal ratio;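 note: cells stimulated with 2 nM dexamethasone as agonist; % is set by controls: 0 for no effect and ±100 for the full control effect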). In outline: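 Antagonist-mode qHTS: compound titrations added to GRE-bla HeLa cells, then dexamethasone 2 nM final; 18 h, 37 C. CCF4 FRET fluorescence normalized to dexamethasone and DMSO; IC50 from Hill fit.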
In general terms: qHTS replaces the single test concentration by a dilution series.

Test [3] is described as follows: qHTS assay for small molecule antagonists of peroxisome proliferator-activated receptor delta signaling (AID 588535; active = well fitted inhibition curve with a large enough effect in the signal ratio, with a control signal flat, not every such curve was filed as active; the % refers to the signal ratio;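 for max response: cells co-treated with a PPAR-delta agonist as stimulator during compound exposure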). Particulars: HEK293T PPARd-UAS-bla, beta-lactamase FRET ratio, 18 h; 460 nm channel. Put shortly: (§1)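 Inhibition of PPAR-delta response element-driven beta-lactamase expression is measured in HEK293T cells exposed to a compound titration series for 18 hrs at 37 C. Half-maximal inhibition comes from Hill equation fitting.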

Test [4] deals with Peroxisome proliferator-activated receptor delta (Homo sapiens) (UniProt Q03181). The description is as above. In outline:
as §1

Test [5] has as its target Peroxisome proliferator-activated receptor gamma (Homo sapiens) (UniProt P37231). Nature of the test: qHTS assay for small molecule antagonists of peroxisome proliferator-activated receptor gamma signaling (AID 588537; active = well fitted inhibition curve with a large enough effect in the signal ratio, with a control signal flat, not every such curve was filed as active; the % refers to the signal ratio;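 note: reporter cells co-stimulated with 50 nM rosiglitazone agonist during compound treatment; % of control where 0% means no effect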). In outline: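 Compounds are tested as concentration series for inhibition of rosiglitazone-driven (50 nM) reporter expression in GeneBLAzer PPAR-gamma-UAS-bla HEK293 cells. After 16 h at 37 C, CCF4 substrate is added for 2 h at room temperature and blue/green fluorescence is measured.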

Test [6] in a line: qHTS assay for small molecule antagonists of retinoid X receptor alpha signaling (AID 588546).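 Note: cells stimulated with 9-cis-retinoic acid as agonist; % is set by controls: 0 for no effect and ±100 for the full control effect.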 Particulars: HEK293T RXRa-UAS-bla, beta-lactamase ratio, antagonist mode; measured here: W530 green channel, cytotoxicity proxy. Put shortly:
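Beta-lactamase reporter inhibition, read as CCF4 fluorescence ratio (ex 405, em 460/530 nm) after 2 h at RT. HEK293T UAS-bla cells, 2500/well, were stimulated with 9-cis-RA at 500 or 100 nM final alongside test compound for 18 h at 37 C.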

For test [7], the target named is Thyroid hormone receptor beta (Homo sapiens) (UniProt P10828). The test can be described thus: qHTS assay for small molecule antagonists of thyroid hormone receptor beta signaling (AID 588547; active = well fitted inhibition curve with a large enough effect in the signal ratio, with a control signal flat, not every such curve was filed as active; the % refers to the signal ratio; note: potency is the fitted concentration of half-maximal effect;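 for activity change % (negative = inhibition): cells stimulated with 0.4 nM T3 agonist during compound exposure; series mostly up to about 77 µM; % is set by controls: 0 for no effect and ±100 for the full control effect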). Particulars: TR-UAS-bla HEK293, beta-lactamase ratio, antagonist mode, 18 h. Put shortly: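 TR-UAS-bla GripTite HEK293 cells in 2% charcoal/dextran FBS medium were preincubated 4 h at 37 C, given compound (0.59 nM to 92 uM) plus 0.4 nM T3 (final) for 18 h, then CCF4 for 2 h at RT; Hill fit gave IC50.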
Chain of Thyroid hormone receptor beta (Homo sapiens) (P10828 whole entry, looked up): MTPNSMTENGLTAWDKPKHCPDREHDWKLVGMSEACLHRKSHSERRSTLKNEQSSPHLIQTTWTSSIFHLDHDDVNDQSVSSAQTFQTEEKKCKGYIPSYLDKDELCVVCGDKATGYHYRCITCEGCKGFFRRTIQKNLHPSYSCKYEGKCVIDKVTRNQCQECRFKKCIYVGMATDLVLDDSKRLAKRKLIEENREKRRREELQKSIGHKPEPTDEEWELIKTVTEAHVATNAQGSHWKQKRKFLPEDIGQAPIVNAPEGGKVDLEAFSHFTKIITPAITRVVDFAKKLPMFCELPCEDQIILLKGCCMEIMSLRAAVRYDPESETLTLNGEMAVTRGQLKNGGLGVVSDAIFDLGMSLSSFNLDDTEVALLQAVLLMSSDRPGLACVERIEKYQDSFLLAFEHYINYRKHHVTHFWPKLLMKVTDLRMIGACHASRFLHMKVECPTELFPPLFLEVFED

Test [8] is described as follows: qHTS assay for small molecule agonists of the antioxidant response element (ARE) signaling pathway (AID 651741; active = well fitted activation curve with a large enough effect in the signal ratio; the % refers to the signal ratio; note: potency is the fitted concentration of half-maximal effect; for activation: % of control where 0% means no effect). In outline: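 Reporter: beta-lactamase under ARE, stably in HepG2. Exposure: 16 h, 37 C, compounds delivered in DMSO by pin tool after 5 h cell preincubation. Readout: FRET substrate fluorescence after 2 h at RT.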
Test [9] in a line: qHTS assay for small molecule activators of the nuclear factor-kappa B (NF-kB) signaling pathway (AID 651749; active = well fitted activation curve with a large enough effect in the signal ratio; the % refers to the signal ratio; note: series mostly up to about 77 µM; % of control where 0% means no effect). Particulars: NF-kB-bla ME-180 cells, beta-lactamase FRET ratio, 16 h; activation: stronger effect = higher value. Put shortly:
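Human ME-180 cervical cells with an NF-kB-bla construct; compounds added via 23 nL pin transfer, DMSO as vehicle; incubation 16 hr. Reporter activity measured by FRET disruption.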

Test [10] is described as follows: qHTS assay for environmental chemicals that activate the Aryl hydrocarbon Receptor (AhR) signaling pathway (AID 651777). Note: % of control where 0% means no effect; nearly all actives have a fitted effect of over 15% in size. The settings on record: 1A2-DRE human hepatoma cells, luciferase, 24 h; activation: stronger effect = higher value. In outline: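 Measured luciferase activity, read 30 min after One-Glo addition at room temperature, from human hepatoma cells bearing a dioxin response element–CYP1A2 promoter reporter and exposed to compound for 24 hr at 37 C.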

A short description of test [11]: qHTS assay for small molecule agonists of the antioxidant response element (ARE) signaling pathway measured by Nrf2-dependant transcriptional activity (AID 720636; active = well fitted curve in the direction sought with a large enough effect in the repeat runs; an effect the other way counts as inactive or inconclusive;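 note: HepG2 cells with an ARE-driven luciferase reporter; % of control where 0% means no effect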). Put shortly: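 In HepG2 cells engineered with an Nrf2-responsive luciferase gene, ARE induction was quantified as luminescence after 16 hr compound treatment at 37 C.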
Test [12] in a line: qHTS assay for cell viability of the p53RE-bla HCT-116 cell line (AID 743292). Note: % is set by controls: 0 for no effect and ±100 for the full control effect; nearly all actives have a fitted effect of over 55% in size. In outline: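 Intracellular ATP of p53RE-bla HCT-116 cells measured by luciferase luminescence following 16 h compound incubation at 37 C; DMSO-only wells served as vehicle controls.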
Test [13] addresses Nuclear receptor subfamily 1 group I member 2 (Rattus norvegicus) (UniProt Q9R1A7). The test can be described thus: qHTS assay for small molecule activators of the rat pregnane X receptor (rPXR) signaling pathway (AID 651751; call rule not given here; note: 0% is about no effect). The settings on record: rPXR reporter cells, luciferase (One-Glo), 24 h.
Test [14] in a line: qHTS assay for cell viability of HEK293 cells (AID 743288). Note: nearly all actives have a fitted effect of over 50% in size. Note: potency is the fitted concentration of half-maximal effect. Particulars: ATP luminescence (CellTiter-Glo), 18 h; max response: stronger effect = lower value. Put shortly: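 Readout is luciferase-coupled ATP content (CellTiter-Glo luminescence, 30 min room temperature) as a measure of metabolically competent cells. Parental HEK293 cells were plated 5 h or more before compound addition, then treated 18 h at 37 C.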

In test [15] the target is 3',5'-cyclic-AMP phosphodiesterase 4B (Homo sapiens) (UniProt Q07343). The test can be described thus: qHTS Assay for Inhibitors of PDE-IV (AID 607; active = well fitted activation curve with a large enough effect in the main read-out, with a control signal flat, not every such curve was filed as active; note: % of control where 0% means no effect). In outline: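 Live HEK293 cells with a modified cyclic nucleotide-gated (CNG) channel report intracellular cAMP via membrane-potential dye fluorescence (ex 535/em 590 nm). Endogenous PDE-IV was targeted. Compounds were tested at up to 22.9 uM final; RO 20-1724 100 uM served as control.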
Chain of 3',5'-cyclic-AMP phosphodiesterase 4B (Homo sapiens) (Q07343 whole entry, looked up): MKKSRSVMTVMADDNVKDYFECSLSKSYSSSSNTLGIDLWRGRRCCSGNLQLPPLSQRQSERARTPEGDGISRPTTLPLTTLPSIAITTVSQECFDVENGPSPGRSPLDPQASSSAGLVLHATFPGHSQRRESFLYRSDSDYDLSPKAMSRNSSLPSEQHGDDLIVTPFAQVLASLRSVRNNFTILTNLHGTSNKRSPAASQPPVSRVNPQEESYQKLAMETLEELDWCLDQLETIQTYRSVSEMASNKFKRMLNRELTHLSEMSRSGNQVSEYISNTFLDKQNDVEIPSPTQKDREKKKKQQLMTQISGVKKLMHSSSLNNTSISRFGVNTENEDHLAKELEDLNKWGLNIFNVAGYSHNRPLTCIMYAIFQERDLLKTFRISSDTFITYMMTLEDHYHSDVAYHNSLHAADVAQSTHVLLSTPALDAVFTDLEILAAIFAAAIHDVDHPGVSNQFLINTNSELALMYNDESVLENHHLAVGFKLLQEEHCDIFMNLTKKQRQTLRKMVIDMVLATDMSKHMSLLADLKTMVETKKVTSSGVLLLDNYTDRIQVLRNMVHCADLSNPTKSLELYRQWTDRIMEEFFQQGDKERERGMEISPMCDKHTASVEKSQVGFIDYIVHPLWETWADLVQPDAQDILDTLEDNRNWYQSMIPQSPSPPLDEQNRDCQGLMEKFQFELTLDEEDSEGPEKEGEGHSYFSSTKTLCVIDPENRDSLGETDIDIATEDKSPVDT

Test [16] has as its target Estrogen receptor (Homo sapiens) (UniProt P03372). Nature of the test: qHTS assay for small molecule agonists of estrogen receptor alpha signaling (AID 588514; calls by dose curve;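 note: 0% = vehicle only and 100% = reference agonist; nearly all actives have a fitted effect of over 70% in size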). In outline:
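Efficacy is expressed against 20 nM 17-beta-estradiol (100%) and DMSO basal (0%); EC50 from Hill equation. Assay: beta-lactamase reporter in ER-alpha-UAS-bla HEK 293 cells, 18 h compound incubation, CCF4 detection.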

The target in test [17] is Bile acid receptor (Homo sapiens) (UniProt Q96RI1). Nature of the test: qHTS assay for small molecule antagonists of farnesoid X receptor signaling (AID 588526; calls by dose curve; note: % is set by controls: 0 for no effect and ±100 for the full control effect). In outline:
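Concentration-response titrations were fitted to the Hill equation for half-maximal inhibition and maximal response, with data normalised to 50 uM chenodeoxycholic acid and DMSO control wells. Cells: FXR-UAS-bla HEK293T, dialyzed FBS.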

The target is the same in test [18]. The test can be described thus: qHTS assay for small molecule agonists of farnesoid X receptor signaling (AID 588527; calls by dose curve;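 note: series mostly up to about 77 µM; 0% = vehicle basal and 100% = reference agonist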). Particulars: HEK293T FXR-UAS-bla, beta-lactamase ratio, 16 h; activation: stronger effect = higher value. In outline: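 Quantitative HTS used FXR-UAS-bla HEK293T cells with 16 h compound incubation at 37 C. EC50 values came from concentration-response curves normalized to chenodeoxycholic acid.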

Test [19] concerns the target Peroxisome proliferator-activated receptor gamma (Homo sapiens) (UniProt P37231). Nature of the test: qHTS assay for small molecule agonists of peroxisome proliferator-activated receptor gamma signaling (AID 588536; active = well fitted curve in the direction sought with a large enough effect in the signal ratio, with a control signal flat, not every such curve was filed as active; the % refers to the signal ratio). In outline: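 Using GeneBLAzer HEK293 cells, response was quantified by CCF4 fluorescence and normalized between basal DMSO (0%) and rosiglitazone 2 uM (100%); curves yielded half-maximal stimulation concentration and efficacy.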

The nature of test [20]: qHTS assay for small molecule activators of the human pregnane X receptor (PXR) signaling pathway (AID 720659; call rule not given here; note: 0% is about no effect).

Chain of Bile acid receptor (Homo sapiens) (Q96RI1 whole entry, looked up): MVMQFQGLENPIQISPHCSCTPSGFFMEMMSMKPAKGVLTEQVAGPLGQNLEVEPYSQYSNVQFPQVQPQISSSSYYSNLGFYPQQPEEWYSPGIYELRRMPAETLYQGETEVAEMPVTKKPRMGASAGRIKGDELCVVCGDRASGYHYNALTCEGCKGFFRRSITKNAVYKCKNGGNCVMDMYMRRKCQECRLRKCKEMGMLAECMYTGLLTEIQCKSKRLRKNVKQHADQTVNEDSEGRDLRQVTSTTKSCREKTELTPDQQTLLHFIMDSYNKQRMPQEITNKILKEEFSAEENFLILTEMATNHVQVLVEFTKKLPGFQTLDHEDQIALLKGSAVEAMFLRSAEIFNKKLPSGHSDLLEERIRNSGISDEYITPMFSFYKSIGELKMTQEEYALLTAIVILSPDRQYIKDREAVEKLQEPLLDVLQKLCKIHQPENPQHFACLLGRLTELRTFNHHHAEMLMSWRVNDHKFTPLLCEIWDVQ
Chain of Peroxisome proliferator-activated receptor delta (Homo sapiens) (Q03181 whole entry, looked up): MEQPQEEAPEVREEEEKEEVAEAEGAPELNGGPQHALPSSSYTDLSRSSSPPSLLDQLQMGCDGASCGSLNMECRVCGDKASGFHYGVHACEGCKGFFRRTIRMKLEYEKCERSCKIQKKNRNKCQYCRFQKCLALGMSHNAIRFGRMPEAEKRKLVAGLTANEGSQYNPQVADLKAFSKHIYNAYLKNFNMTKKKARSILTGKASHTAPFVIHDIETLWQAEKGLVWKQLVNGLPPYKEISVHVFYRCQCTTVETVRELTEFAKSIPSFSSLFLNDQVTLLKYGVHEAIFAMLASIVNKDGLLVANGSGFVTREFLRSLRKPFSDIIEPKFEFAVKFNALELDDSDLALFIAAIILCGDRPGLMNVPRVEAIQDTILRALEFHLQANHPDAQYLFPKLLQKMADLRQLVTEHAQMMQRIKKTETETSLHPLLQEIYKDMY
Chain of Nuclear receptor subfamily 1 group I member 2 (Rattus norvegicus) (Q9R1A7 whole entry, looked up): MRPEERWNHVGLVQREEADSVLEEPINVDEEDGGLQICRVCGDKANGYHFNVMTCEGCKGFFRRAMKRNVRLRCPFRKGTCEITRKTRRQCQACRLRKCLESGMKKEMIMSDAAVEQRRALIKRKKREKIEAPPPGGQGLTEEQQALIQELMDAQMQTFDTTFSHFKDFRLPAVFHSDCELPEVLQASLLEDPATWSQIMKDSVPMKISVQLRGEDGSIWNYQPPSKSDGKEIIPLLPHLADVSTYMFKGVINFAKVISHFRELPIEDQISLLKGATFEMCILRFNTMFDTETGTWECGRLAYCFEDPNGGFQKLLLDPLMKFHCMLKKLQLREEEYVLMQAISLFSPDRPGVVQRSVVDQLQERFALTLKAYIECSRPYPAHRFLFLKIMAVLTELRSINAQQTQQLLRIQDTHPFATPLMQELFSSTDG
Chain of Estrogen receptor (Homo sapiens) (P03372 whole entry, looked up): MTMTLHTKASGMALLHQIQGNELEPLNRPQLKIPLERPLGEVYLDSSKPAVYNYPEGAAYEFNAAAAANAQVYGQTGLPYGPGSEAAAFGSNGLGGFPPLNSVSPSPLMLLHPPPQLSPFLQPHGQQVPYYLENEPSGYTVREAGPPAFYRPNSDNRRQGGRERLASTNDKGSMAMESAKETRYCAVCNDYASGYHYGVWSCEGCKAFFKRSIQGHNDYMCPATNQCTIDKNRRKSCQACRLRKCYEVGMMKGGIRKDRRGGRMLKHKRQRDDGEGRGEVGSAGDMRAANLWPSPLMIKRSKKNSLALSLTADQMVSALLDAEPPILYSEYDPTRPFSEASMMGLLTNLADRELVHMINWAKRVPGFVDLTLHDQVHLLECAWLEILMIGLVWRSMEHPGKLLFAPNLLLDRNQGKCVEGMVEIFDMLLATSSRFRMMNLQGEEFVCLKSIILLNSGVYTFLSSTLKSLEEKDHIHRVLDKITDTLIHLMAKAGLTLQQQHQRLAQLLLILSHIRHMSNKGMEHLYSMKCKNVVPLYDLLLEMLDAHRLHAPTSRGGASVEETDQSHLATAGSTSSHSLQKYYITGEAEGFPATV
Chain of Peroxisome proliferator-activated receptor gamma (Homo sapiens) (P37231 whole entry, looked up): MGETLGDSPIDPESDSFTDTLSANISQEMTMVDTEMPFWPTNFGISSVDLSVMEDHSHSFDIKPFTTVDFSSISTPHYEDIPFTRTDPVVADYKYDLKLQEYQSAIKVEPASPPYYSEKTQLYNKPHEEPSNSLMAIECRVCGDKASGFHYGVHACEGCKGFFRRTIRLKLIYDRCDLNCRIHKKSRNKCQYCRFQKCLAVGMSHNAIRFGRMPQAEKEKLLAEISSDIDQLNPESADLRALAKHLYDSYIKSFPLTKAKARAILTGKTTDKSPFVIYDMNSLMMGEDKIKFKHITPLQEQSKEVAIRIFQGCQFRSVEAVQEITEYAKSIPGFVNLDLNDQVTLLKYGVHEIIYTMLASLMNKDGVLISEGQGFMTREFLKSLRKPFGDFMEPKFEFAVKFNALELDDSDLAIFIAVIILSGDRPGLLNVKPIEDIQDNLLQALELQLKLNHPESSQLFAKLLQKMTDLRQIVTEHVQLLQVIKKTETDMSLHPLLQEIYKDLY
Chain of Glucocorticoid receptor (Homo sapiens) (P04150 whole entry, looked up): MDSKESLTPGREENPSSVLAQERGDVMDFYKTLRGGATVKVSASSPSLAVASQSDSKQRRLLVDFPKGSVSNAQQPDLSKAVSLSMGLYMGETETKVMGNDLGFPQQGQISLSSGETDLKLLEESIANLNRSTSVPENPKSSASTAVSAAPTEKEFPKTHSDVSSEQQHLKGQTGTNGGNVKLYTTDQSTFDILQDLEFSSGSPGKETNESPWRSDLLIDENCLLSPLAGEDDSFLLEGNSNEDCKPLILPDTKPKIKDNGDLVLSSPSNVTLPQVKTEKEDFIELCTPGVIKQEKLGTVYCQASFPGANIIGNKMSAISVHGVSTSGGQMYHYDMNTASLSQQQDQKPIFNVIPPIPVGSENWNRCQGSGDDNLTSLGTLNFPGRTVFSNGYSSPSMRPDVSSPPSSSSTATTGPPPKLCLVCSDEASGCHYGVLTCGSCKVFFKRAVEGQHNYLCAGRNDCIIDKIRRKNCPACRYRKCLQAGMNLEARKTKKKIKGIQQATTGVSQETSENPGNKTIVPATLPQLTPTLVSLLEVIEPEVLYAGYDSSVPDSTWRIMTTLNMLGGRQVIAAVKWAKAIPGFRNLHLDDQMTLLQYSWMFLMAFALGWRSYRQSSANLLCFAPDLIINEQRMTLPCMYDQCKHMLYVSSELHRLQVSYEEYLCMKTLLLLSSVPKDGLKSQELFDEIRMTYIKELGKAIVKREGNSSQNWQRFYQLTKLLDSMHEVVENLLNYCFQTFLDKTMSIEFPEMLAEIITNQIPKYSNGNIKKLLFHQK

In the case of `CCCCN(CC)c1c([N+](=O)[O-])cc(C(F)(F)F)cc1[N+](=O)[O-]`, the activation in [1] was -5.8% (inactive); in test [9], -1.55% (inactive); in test [10], -0.444% (inactive). Moreover, the Potency result in test [2], in [4], in [5], in test [8], in test [11] and in test [12] was “inactive” throughout. Moreover, the max response in [3] was 41.5%; in test [6], -9.26%; in [13], 3.44% (inactive). The activity change % (negative = inhibition) in test [7] is -21.6% (inactive).
For `N#Cc1c(Cl)c(Cl)c(Cl)c(C#N)c1Cl`, the max response in test [6] is -33.7%. For the same compound, the Potency in test [7] is 2.51 µM (active); in test [14], 15.8 µM (active). Further, in test [11], the Potency entry is “inactive”.
For the compound `COC(=O)[C@@]1(Cc2ccccc2)[C@H]2c3cc(C(=O)N(C)C)[nH]c3C[C@H]2CN1C(=O)c1ccccc1`, in test [15], the compound was called inactive.
Still for that read-out and setting: to `COC(=O)[C@@H]1C[C@@H]1[C@@H](NP(=O)(c1ccccc1)c1ccccc1)c1ccccc1` belongs “inactive”.
As to `CNC(=O)[C@@H]1C[C@H]1[C@@H](NP(=O)(c1ccccc1)c1ccccc1)c1ccccc1`, the compound was classed as inactive in test [15].
On the same count and under the same terms, next, `COC(=O)[C@@]1(Cc2ccccc2)[C@H]2c3cc(C(=O)N(C)C)n(C)c3C[C@H]2CN1C(=O)c1ccccc1`: “inactive”; `O=C(Oc1ccc([N+](=O)[O-])cc1)N1CCC(N2CCCCC2)CC1`: “inactive”.
As to `C=CC(=O)NCO`, the Potency result in [16], in test [17], in test [2], in test [4], in test [19] and in test [5] was “inactive” throughout. The Potency result in test [11] and in [12] was “inactive” in each case. The activation in [18] was 0.901% (inactive) and -4.9% (inactive); in test [1], -0.576% (inactive) and 6.11% (inactive); in [9], 0.439% (inactive) and -0.866% (inactive). The max response in test [3] is 1.4%; in [6], -9.77% and -7.1%; in [14], -8.84% (inactive) and -5.85% (inactive); in [13], 3.28% (inactive) and -7.26% (inactive). The activity change % (negative = inhibition) in test [7] was 0.0569% (inactive). The Potency in [8] is 501 µM (active). Also, in [20], the compound was classed as inactive.
On to `C/C(=N\C(N)=O)N(C)Cc1ccc(Cl)nc1`, for which the Potency entry in [16], in test [17], in [2], in test [4], in test [19] and in test [5] was “inactive” throughout. Further, the Potency entry in [11] and in test [12] was “inactive” throughout. Moreover, the activation in [18] is 2.77% (inactive); in test [1], -1.3% (inactive); in test [9], -1.01% (inactive); in [10] it was -0.747% (inactive). Also, the max response was 39.3% in [3], -9.48% in [6], 0.858% (inactive) in [14] and 2.68% (inactive) in [13]. Further, the activity change % (negative = inhibition) in test [7] is -10.7% (inactive). Also, in test [20], the compound was called inactive.
Regarding `O=C1C[C@@H]2OCC=C3CN4CC[C@]56c7ccccc7N1[C@H]5[C@@H]2[C@H]3C[C@@H]46`, the outcome in test [15] was inactive.
Consider `CCCc1cc2c(n1Cc1ccco1)C(C)C1CN(C(=O)c3ccccc3)C(C)(C(=O)OC)C21` (stereo not given), for which the result in test [15] was inactive.
